High-throughput results (PubChem BioAssay)
ROS inducer: ROS inducers in U2OS cancer cells, primary screen, cell-based, H2DCF-DA fluorescence; U2OS ROS induction; ROS induction (% of piperlongumine), % at 10 µM; 46,000 compounds, 2% hits; AID 624156, 2012; in the data active means ROS induction above about 79%, passing the limit was not always enough;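 further: 0% = DMSO vehicle median and 100% = reference compound median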
* = called active by the depositor. This is one part of a sample in which hits are shown more often than they occur.

SMILES	ROS inducer
C[C@H](CO)N1C[C@H](C)[C@@H](CN(C)Cc2ccccc2)Oc2ccc(NS(C)(=O)=O)cc2C1=O	-4.0
CC1(C)CCc2cc(-c3ccnc(=S)[nH]3)ccc2O1	10.6
O=C(c1ccc2c(c1)CCO2)N1CCN(C(c2ccccc2)c2ccccc2)CC1	1.3
Cc1ccccc1NC(=O)CSC1CC(=O)N(c2ccccc2)C1=O (centres undefined)	-9.2
C=CCN1C(=O)/C(=C/c2cc(C)n(CCOC)c2C)C(=O)NC1=S	102.5*
COc1ccc(S(=O)(=O)Nc2ccc3c(c2)C(=O)N([C@H](C)CO)C[C@H](C)[C@@H](CN(C)S(=O)(=O)c2ccc(OC)cc2)OCCCC[C@@H](C)O3)cc1	28.7
COc1ccc([Si](C)(C)[C@H]2[C@H](CCn3cc([C@H](O)c4ccccc4)nn3)O[C@@]3(C(=O)N(Cc4cccc(N5CCC5=O)c4)c4ccccc43)[C@@H]2C)cc1	60.7
O=C(O)CCC(=O)N1N=C(c2c(-c3ccccc3)c3cc(Cl)ccc3[nH]c2=O)CC1c1ccccc1 (centres undefined)	-6.6
COCCn1c(C)cc(C=C2C(=O)N(C)C(=S)N(C)C2=O)c1C	26.2
O=C(Nc1cc(C(=O)Nc2ccccc2O)cc(C(=O)Nc2ccccc2O)c1)c1ccccc1	97.5*
C[C@@H]1CN([C@@H](C)CO)C(=O)c2cc(NC(=O)NC3CCCCC3)ccc2O[C@H]1CN(C)Cc1ccc(-c2ccccc2)cc1	10.0
C[C@H](CO)N1C[C@H](C)[C@H](CN(C)S(=O)(=O)c2cccs2)Oc2ncc(C#Cc3ccc(C(F)(F)F)cc3)cc2C1=O	110.1*
COc1ccc(NC(=O)c2ccccc2NC(=O)COc2ccc([N+](=O)[O-])cc2)cc1	-15.2
C[C@@H]1CN([C@H](C)CO)C(=O)Cc2cc(NS(=O)(=O)c3ccc(F)cc3)ccc2O[C@@H]1CN(C)Cc1ccc(Oc2ccccc2)cc1	44.1
COc1cccc(S(=O)(=O)N(C)C[C@@H]2Oc3ncc(C#Cc4ccc(C(F)(F)F)cc4)cc3C(=O)N([C@H](C)CO)C[C@@H]2C)c1	129.2*
CCOC(=O)Cn1c(-c2c(Cl)cccc2Cl)noc1=O	11.6
O=C1O[C@H](c2ccccc2)[C@H](c2ccccc2)N2[C@H]1[C@@H](C(=O)N1CCN(c3ncccn3)CC1)[C@]1(C(=O)Nc3ccc(C#CC4(O)CCCCCC4)cc31)[C@H]2c1ccc(OCCO)cc1	24.7
C[C@@H]1CN([C@H](C)CO)C(=O)c2cccc(NC(=O)C3CCCCC3)c2O[C@H]1CN(C)C(=O)Nc1ccc(F)cc1	68.5
COc1ccc(OC)c(C2C(C(=O)Nc3ccccn3)=C(C)NC3=C2C(=O)CCC3)c1 (centres undefined)	3.3
COc1ccc(Br)c(/C=N/NC(=O)CCCCCCC(=O)Nc2ccccc2O)c1	20.6
CCN(CC)S(=O)(=O)c1ccc(NC(=O)c2ccccc2Cl)cc1	-0.7
COc1cc(C)c(C(=O)O[C@H]2[C@@H](OC(C)=O)[C@H](n3ccc(=O)[nH]c3=O)O[C@@H]2CO)c(OC)c1	4.7
C[C@H](CO)N1C[C@H](C)[C@H](CN(C)S(=O)(=O)c2cn(C)cn2)Oc2ncc(C#Cc3ccccc3)cc2C1=O	119.6*
C[C@@H]1CN([C@H](C)CO)C(=O)Cc2cc(NC(=O)C3CC3)ccc2O[C@@H]1CN(C)C	53.2
C[C@@H]1CN([C@H](C)CO)C(=O)c2cccc(NS(=O)(=O)c3ccc(F)cc3)c2O[C@H]1CN(C)Cc1ccc(-c2ccccc2)cc1	12.0
SMILES	ROS inducer
[N-]=[N+]=NCc1ccccc1C[C@@]1(C(=O)NCc2ccccc2)N=C(c2ccc(OCCCO)cc2)O[C@@H]1c1ccccc1	118.3*
COC(=O)c1cc2c(=O)n3ccccc3nc2n(C(C)C)c1=N	-3.8
C[C@H]1CN([C@@H](C)CO)C(=O)Cc2cc(NC(=O)CCN3CCOCC3)ccc2O[C@@H]1CN(C)Cc1ccncc1	10.7
CS(=O)(=O)/C(C#N)=C/c1cccn1-c1ccc(OC(F)(F)F)cc1	-0.5
Cc1cc(I)ccc1NC(=O)Cn1nc(C)c([N+](=O)[O-])c1C	5.5
O=C(O)CCc1nc(-c2ccccc2)c(-c2ccccc2)o1	-0.2
C[C@@H]1CN([C@H](C)CO)C(=O)c2cc(NC(=O)NC3CCCCC3)ccc2O[C@@H]1CN(C)Cc1ccc(-c2ccccc2)cc1	-1.8
COc1cccc(N2C(=O)C(CC(=O)Nc3ccc(F)cc3)N(C3CCCCC3)C2=O)c1 (centres undefined)	-5.6
COC(=O)c1cc(S(=O)(=O)/C=C/c2ccccc2)c(Cl)cc1Cl	120.8*
COc1ccc(NC(=O)Nc2ccc3c(c2)CC(=O)N([C@@H](C)CO)C[C@H](C)[C@H](CN(C)Cc2ccc(C(=O)O)cc2)O3)cc1	133.3*
C[C@@H]1CCCCO[C@H](CN(C)CC2CCCCC2)[C@@H](C)CN([C@H](C)CO)C(=O)c2cc(NS(=O)(=O)c3ccccc3)ccc2O1	119.0*
CCOC(=O)c1cc[nH]c1C	-8.9
COCCOC(=O)N1C(=O)[C@@]2(c3cc(C#CC4(O)CCCCCC4)ccc31)[C@H](c1ccccc1OCCO)N1[C@H](c3ccccc3)[C@H](c3ccccc3)OC(=O)[C@H]1[C@@H]2C(N)=O	42.6
C[C@@H]1CN([C@H](C)CO)C(=O)c2cccc(NC(=O)C3CC3)c2O[C@@H]1CN(C)Cc1ccc(-c2ccccc2)cc1	5.0
COc1ccc([Si](C)(C)[C@@H]2[C@@H](CCn3cc(CCO)nn3)O[C@]3(C(=O)N(Cc4ccc(N5CCC5=O)cc4)c4ccccc43)[C@H]2C)cc1	34.8
CN(CC(=O)O)S(=O)(=O)c1ccc2c(c1)OCCO2	-7.5
CN1C(=O)NC(c2ccccc2)C2=C1CC(C)(C)CC2=O (centres undefined)	4.0
O=C(N1CCCCC1)[C@]1(CCS(=O)(=O)c2ccccc2)N=C(c2ccc(OCCCO)cc2)O[C@@H]1c1ccccc1	88.2*
COc1ccc(S(=O)(=O)N(C)C[C@H]2Oc3ccc(NC(=O)NC4CCCCC4)cc3CC(=O)N([C@@H](C)CO)C[C@@H]2C)cc1	5.7
C[C@@H]1CN([C@H](C)CO)C(=O)c2cccc(NS(=O)(=O)c3cn(C)cn3)c2O[C@H]1CN(C)CC1CCCCC1	-1.1
COC(=O)C(CC#Cc1ccc2c(c1)[C@]1(C(=O)N2)[C@H](C(=O)NC[C@H](O)c2ccccc2)[C@H]2C(=O)O[C@H](c3ccccc3)[C@H](c3ccccc3)N2[C@@H]1c1ccc(OCCO)cc1)C(=O)OC	22.9
COc1ccc(-c2oc3ncn(CCO)c(=N)c3c2-c2ccc(OC)cc2)cc1	0.5
CCOc1ccc(Cl)cc1S(=O)(=O)NCc1cccnc1	-4.0
COc1ccc(CN(C)C[C@@H]2Oc3ccc(NS(=O)(=O)c4cccs4)cc3CC(=O)N([C@@H](C)CO)C[C@@H]2C)cc1	19.3
Cc1ccc(S(=O)(=O)N2CCN(Cc3ccc(OCCO)cc3)CC2)cc1	12.3
C[C@H]1CN([C@@H](C)CO)C(=O)c2cc(NS(=O)(=O)c3cn(C)cn3)ccc2O[C@H]1CN(C)C(=O)Nc1ccccc1	-4.1
O=C1O[C@H](c2ccccc2)[C@H](c2ccccc2)N2[C@H]1[C@@H](C(=O)O)[C@]1(C(=O)Nc3ccccc31)[C@H]2c1ccc(OCCO)cc1	52.9
O=C(Nc1cccc(-c2nc3ccccc3[nH]2)c1)c1ccccc1	4.7
